We go through 8 compounds from article PMC5540273 (PLoS ONE, 2017).

Test systems include LCK; LIMK1; LIMK2; LRRK2; LTK; LYN; MAK; MAP3K15; MAP3K1; MAP3K2; MAP3K3; MAP3K4; MAP4K2; MAP4K3; MAP4K4; MAP4K5; MAPKAPK2.
Common to all, as to settings: concentration: 1 μM,replicates: in singlicate; n = 1
The subject of a further test is T1, LKB1.
T1 construct: gene STK11

The next test deals with T2, LOK.
T2 construct: gene STK10

The test system of a further test is T3, LZK.
T3 construct: gene MAP3K13
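Also: KINOMEscan kinase panel screen.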

As for `CCN1CCN(CCCC(=O)Nc2n[nH]c3nc(-c4ccc(O)cc4)c(Br)cc23)CC1` [SB-731579], the “%Inh” value with LCK was 66%; in the test with LIMK1, 0%; in the test with LIMK2 it was 0%; in the test with LKB1, 23%; with LOK, 13%; with LRRK2, 0%. Also, the “%Inh” value in the test with LTK is on record as 20%; in the test on LYN, 0%; with LZK it was 0%; with MAK, 35%; in the test with MAP3K15 it was 0%; in the test on MAP3K1 it was 0%. The “%Inh” value came out at 0% with MAP3K2; 0% with MAP3K3; 0% in the test with MAP3K4; 0% in the test on MAP4K2; 0% in the test with MAP4K3; 7% in the test on MAP4K4. The results for the “%Inh” value in the test with MAP4K5 and in the test on MAPKAPK2 were 5% and 17%, respectively.

`NC(=O)c1ccc(-c2cc3ncnc(SCC(=O)O)c3s2)cc1`: the “%Inh” value came to 2% in the test on LCK; 0% in the test on LIMK1; 21% with LIMK2; 18% in the test on LKB1; 0% in the test on LOK; 11% with LRRK2. Further, the “%Inh” value was 0% in the test on LTK; 23% in the test on LYN; 2% in the test on LZK; 45% in the test with MAK; 0% with MAP3K15; 0% in the test on MAP3K1. In addition, the “%Inh” value in the test with MAP3K2 is on record as 0%; in the test with MAP3K3, 0%; in the test on MAP3K4, 0%; with MAP4K2, 0%; in the test with MAP4K3, 0%; in the test with MAP4K4 it was 5%. Moreover, the “%Inh” value is recorded as 1% in the test on MAP4K5 and 0% in the test with MAPKAPK2.

Turning to `Cn1ccc2ncnc(Oc3ccc(NC(=O)Nc4cncc(C(F)(F)F)c4)c(Cl)c3)c21`, the “%Inh” value in the test with LCK is 50%; with LIMK1, 0%; in the test on LIMK2, 0%; in the test on LKB1, 0%; in the test on LOK, 99.2%; with LRRK2, 0%. Moreover, the “%Inh” value in the test on LTK amounted to 16%; in the test on LYN it was 32%; in the test on LZK, 0%; with MAK, 0%; in the test on MAP3K15, 0%; in the test on MAP3K1, 0%. Also, the “%Inh” value in the test on MAP3K2 is reported as 0%; with MAP3K3, 0%; in the test with MAP3K4, 3%; with MAP4K2 it was 0%; in the test with MAP4K3, 0%; in the test with MAP4K4, 0%. Also, the “%Inh” value in the test on MAP4K5 and in the test on MAPKAPK2 was 0% throughout.

On to `c1ccc(Oc2ccc(Nc3ccnc4ccc(-c5ccccn5)cc34)cc2)cc1` [GW407034], for which the “%Inh” value in the test with LCK stood at 83%; with LIMK1 it was 5%; with LIMK2 it was 0%; with LKB1, 0%; with LOK, 0%; in the test with LRRK2, 5%. For the same compound, the “%Inh” value was determined as 0% in the test on LTK; 22% in the test on LYN; 0% with LZK; 59% in the test on MAK; 0% with MAP3K15; 14% in the test with MAP3K1. Also, the “%Inh” value turned out to be 14% with MAP3K2; 0% with MAP3K3; 17% in the test on MAP3K4; 0% in the test with MAP4K2; 11% in the test on MAP4K3; 21% with MAP4K4. For the same compound, the “%Inh” value in the test with MAP4K5 amounted to 13%; with MAPKAPK2, 24%.

With `CS(=O)(=O)c1cccc(CNc2nc(Nc3ccc4c(c3)[C@@H]3C[C@@H]4CNC3=O)ncc2C(F)(F)F)c1`, the “%Inh” value in the test on LCK is 0%; with LIMK1 it was 0%; in the test on LIMK2, 0%; in the test with LKB1, 12%; in the test on LOK, 81%; in the test with LRRK2, 72%. Further, the “%Inh” value in the test with LTK stood at 5%; with LYN it was 25%; in the test with LZK, 0%; in the test with MAK it was 0%; in the test on MAP3K15 it was 0%; in the test on MAP3K1, 0%. The “%Inh” value in the test on MAP3K2 is listed as 65%; in the test with MAP3K3, 47%; with MAP3K4, 0%; with MAP4K2, 68%; in the test with MAP4K3, 68%; with MAP4K4 it was 40%. The “%Inh” value in the test with MAP4K5 and with MAPKAPK2 was 0% in each case.

For `CC(=O)Nc1nc2cnc(Nc3cc(NC(=O)c4cccc(CC(C)(C)C#N)c4)ccc3C)nc2s1`, the “%Inh” value in the test with LCK was determined as 72%; with LIMK1, 0%; in the test with LIMK2, 2%; in the test on LKB1, 1%; in the test with LOK, 55%; in the test on LRRK2, 9%. The “%Inh” value stood at 2% in the test on LTK; 58% with LYN; 15% in the test on LZK; 0% in the test on MAK; 22% with MAP3K15; 13% in the test on MAP3K1. The “%Inh” value is given as 0% in the test on MAP3K2; 36% in the test with MAP3K3; 0% with MAP3K4; 0% in the test with MAP4K2; 0% with MAP4K3; 7% with MAP4K4. In addition, the “%Inh” value in the test with MAP4K5 and in the test with MAPKAPK2 was 0% in each case.

As to `Cc1ccc2c(-c3ccnc(Nc4ccc(C(F)(F)F)cc4)n3)cnn2n1` [GW819776], the “%Inh” value amounted to 10% with LCK; 2% in the test with LIMK1; 0% with LIMK2; 24% in the test on LKB1; 16% in the test on LOK; 0% in the test with LRRK2. Moreover, the “%Inh” value with LTK came out at 28%; in the test with LYN it was 1%; in the test on LZK, 0%; in the test with MAK, 20%; in the test on MAP3K15, 10%; with MAP3K1 it was 0%. In addition, the “%Inh” value with MAP3K2 is recorded as 20%; in the test with MAP3K3, 0%; in the test on MAP3K4, 0%; in the test on MAP4K2, 0%; in the test on MAP4K3 it was 0%; in the test with MAP4K4 it was 0%. For the same compound, the “%Inh” value with MAP4K5 and in the test on MAPKAPK2 was 0% in each case.

For the compound `CN(c1ccc2c(c1)nc(NCc1ccc(F)cc1)n2C)c1ccnc(Nc2ccc(CS(C)(=O)=O)cc2)n1.Cl` [GW813244], the “%Inh” value in the test on LCK is recorded as 67%; with LIMK1, 33%; in the test with LIMK2, 0%; with LKB1, 29%; with LOK, 99.5%; with LRRK2, 0%. Besides, the “%Inh” value came out at 48% with LTK; 68% in the test on LYN; 0% with LZK; 2% in the test with MAK; 24% in the test on MAP3K15; 26% in the test on MAP3K1. The “%Inh” value in the test with MAP3K2 is on record as 31%; in the test with MAP3K3, 23%; in the test with MAP3K4 it was 2%; with MAP4K2, 0%; in the test with MAP4K3 it was 40%; in the test with MAP4K4 it was 10%. In addition, the “%Inh” value is on record as 11% in the test on MAP4K5 and 0% with MAPKAPK2.
